# Screens as filed in PubChem BioAssay.
# Most compounds without a hit are left out; they make up all but 9.4% or so of the library.
# ALDH1A1 block: inhibitors of human aldehyde dehydrogenase 1A1; Purified ALDH1A1, NADH fluorescence, propionaldehyde substrate; AID 1030; P00352; Potency, µM (doses to about 75.3 µM), for inactives: at the top dose activity, negative = inhibition, hits mostly inhibitors; 220,000 tested, 7.3% active; active = well fitted inhibition curve with a large enough effect, not every such curve was filed as active; inconclusive = small, poorly fitted or top-dose-only effect, or another doubt; inactive = no such curve, though single readings can be large or run the other way;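 note: potency is the fitted concentration of half-maximal effect; plate controls were no enzyme wells and a reference inhibitor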
# Target sequence (P00352 whole entry, looked up): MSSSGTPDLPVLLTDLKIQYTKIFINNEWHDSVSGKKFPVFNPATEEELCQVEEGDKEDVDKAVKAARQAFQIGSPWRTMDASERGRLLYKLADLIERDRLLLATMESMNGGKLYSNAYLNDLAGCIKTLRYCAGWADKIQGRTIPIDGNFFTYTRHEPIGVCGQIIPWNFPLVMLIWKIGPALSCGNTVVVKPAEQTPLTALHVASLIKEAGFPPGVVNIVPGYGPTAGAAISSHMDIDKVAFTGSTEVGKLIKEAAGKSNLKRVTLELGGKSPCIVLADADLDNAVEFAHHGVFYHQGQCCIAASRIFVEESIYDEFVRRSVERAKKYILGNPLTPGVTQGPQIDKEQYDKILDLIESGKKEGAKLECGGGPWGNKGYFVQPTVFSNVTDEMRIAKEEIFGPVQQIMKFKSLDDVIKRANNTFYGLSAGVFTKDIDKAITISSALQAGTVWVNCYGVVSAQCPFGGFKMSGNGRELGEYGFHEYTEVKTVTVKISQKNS
# IMPase Li inh: membrane-permeable IMPase blocker, potentiated with lithium; CHO-M1 cells, IP1 TR-FRET (IP-One), carbachol + lithium; Potency, µM (series often up to 59.4 µM), without a hit: at the top dose activity, negative = IMPase inhibition, actives largely listed as inhibitors; 210,000 tested, 0.35% active;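 note: IP1 builds up when IMPase is blocked and the TR-FRET signal falls; potency is the fitted concentration of half-maximal effect; plate controls were basal vehicle for no effect and high inhibitor control for full effect; nearly all actives have a fitted effect of over 50% in size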
#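 Steps: plate 2000 CHO-M1 cells per well and culture 16–30 h; add compound and lithium; incubate 30 min, 37C; add d2-IP1 tracer and Eu cryptate anti-IP1 antibody in lysis buffer; read after 10 min at room temperature.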
# IMPase cell inh: membrane-permeable compound that blocks inositol monophosphatase; CHO-M1 cells, IP1 accumulation, HTRF TR-FRET ratio; P97697; inhibition (IP1 accumulation), % at 46.1 µM; 120,000 tested, under 10 active; AID 901; active = well fitted curve in the direction sought with a large enough effect in the signal ratio, not every such curve was filed as active; inconclusive = small, poorly fitted or top-dose-only effect, or a change in a side signal; inactive = no such curve, though single readings can be large or run the other way; the % refers to the signal ratio;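 note: cells stimulated with carbachol in lithium chloride buffer; plate controls were DMSO basal wells for no effect and reference inhibitor wells for full effect; higher means more IMPase inhibition seen as more IP1 and lower FRET ratio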
#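 Carbachol-driven Gq signalling in CHO-M1 cells (2000/well) generates IP1. Compounds that block IMPase raise IP1 and so reduce the FRET signal from Eu-anti-IP1 and d2-IP1 after a 10 min room-temperature lysis.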
# HTT cytoprotect: Huntington cell model cytoprotection by ATP luminescence. 230,000 tested, 0.14% active. AID 1471. Potency, µM (doses to about 56.4 µM), inactives show cytoprotection (ATP increase), most hits filed as activators. PC12 HTT-Q103 induced, cytoprotection, ATP luminescence, 40 h; note: potency is the fitted concentration of half-maximal effect; % of control where 0% means no effect; nearly all actives have a fitted effect of over 45% in size
#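 Huntington model: PC12 line, ecdysone-inducible HTTQ103 exon1–GFP, tebufenozide 100 nM. Test articles in a dose series. Endpoint luminescence from cellular ATP.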
# HttQ103 aggreg: reduces HttQ103-GFP aggregates in PC12 cells; PC12 HttQ103-GFP aggregates, Acumen cytometry, 40 h; 220,000 tested, 1.1% active; Potency, µM (titrated, usually from 46.1 µM), inactives show at the highest dose activity change, negative = inhibition, hits mostly inhibitors; note: potency is the fitted concentration of half-maximal effect; % is set by controls: 0 for no effect and ±100 for the full control effect; nearly all actives have a fitted effect of over 60% in size
#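 PC12/HTTQ103-GFP, ecdysone-inducible; teb 100 nM; cpd qHTS titration; GFP aggregates read on laser cytometer, Ex 488/Em 500-530 nm.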
# HPGD inh: inhibitors of human 15-hydroxyprostaglandin dehydrogenase (HPGD) | AID 894 | purified HPGD, NADH fluorescence kinetic, PGE2 substrate | 150,000 tested, 4.3% active | Potency, µM, for the others: at the highest dose activity change, negative = inhibition, most hits filed as inhibitors; active = well fitted inhibition curve with a large enough effect, not every such curve was filed as active; inconclusive = small, poorly fitted or top-dose-only effect, or another doubt; inactive = no such curve, though single readings can be large or run the other way; note: potency is the fitted concentration of half-maximal effect; % is set by controls: 0 for no effect and ±100 for the full control effect
# Target sequence (P15428 whole entry, looked up): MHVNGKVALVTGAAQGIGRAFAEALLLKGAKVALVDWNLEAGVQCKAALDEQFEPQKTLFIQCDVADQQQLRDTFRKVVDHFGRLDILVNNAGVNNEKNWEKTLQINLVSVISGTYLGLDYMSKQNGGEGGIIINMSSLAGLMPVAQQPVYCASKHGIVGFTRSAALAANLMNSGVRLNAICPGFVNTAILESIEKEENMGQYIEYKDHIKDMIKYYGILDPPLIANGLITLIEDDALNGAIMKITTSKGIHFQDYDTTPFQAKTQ
#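 NADH formation kinetics: reaction with 30 uM PGE2 and 1 mM NAD+ (final), 20 nM enzyme, Tris-HCl pH 8 with Tween 20, after 15 min compound preincubation at room temperature. Fluorescence change, last versus first of five reads.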
# * marks the source's active call; other numbers are inactive results; ? = inconclusive; / = not tested or not shown; [ ] = dose if it differs, or a comment. Unless noted, calls come from the whole dose curve; as a rule, active = well fitted curve in the direction sought with a large enough effect; inconclusive = small, poorly fitted or top-dose-only effect, or another doubt; inactive = no such curve, though single readings can be large; an effect the other way counts as inactive or inconclusive.
SMILES,ALDH1A1 block,IMPase Li inh,IMPase cell inh,HTT cytoprotect,HttQ103 aggreg,HPGD inh
Cc1ccccc1CS(=O)(=O)c1nnc([C@H](CC(C)C)NC(=O)OC(C)(C)C)o1,0%,15%[38.3 µM],12,-167%[0.074 µM],?,13µM*
CN1[C@H](Cc2ccccc2)C=C[C@]1(C)C(=O)NCC1CC1,28µM*,-1%,/,19%,/,-19%
CC12CN(Cc3ccccc3)CC(C)(CN(Cc3ccccc3)C1)C2=O,4%,-3%,/,-19%,-6%,/
COC(=O)CCC(=O)N1CCCC(CNS(=O)(=O)c2ccc(OC)cc2)C1 (stereo not drawn),8.9µM*,3%,/,18%[10 µM],5%[9.22 µM],/
COc1ccc(S(=O)(=O)Nc2ccc(Oc3ncccn3)c(Cl)c2)cc1,-2%,21%[38.3 µM],1,4%,-12%,14µM*
Cc1oc(-c2ccccc2F)nc1CS(=O)CC(=O)NCc1ccc2c(c1)OCO2 (stereo not drawn),32µM*,9%[38.3 µM],7,-6%,-10%,?
O=c1cnc2cnc(Nc3ccccc3)nc2n1C1CC1,-1%,13%,/,20µM*,/,/
CC1(C)CC(=O)CC(=O)/C1=N\Nc1c(Cl)cc(Cl)cc1Cl,6.3µM*,-10%,-11,-4%[10 µM],4%,-4%
CC1=N/C(=C\c2ccc(OC(C)C)cc2)C(=O)N1c1ccc(C(=O)O)cc1,-8%,-2%,/,/,10%,16µM*
CC(NC(=O)Cc1ccc(-c2ccccc2)cc1)c1ccccc1 (stereo not drawn),11µM*,16%[38.3 µM],7,-26%,-25%,14µM*
COc1cc2c(cc1OC)C1C(=O)c3c(O)cc4c(c3OC1CO2)C=CC(C)(C)O4 (stereo not drawn),?,15%,/,-117%,/,-20%
Cc1ccc(C(=O)NC=C(Cl)Cl)cc1,-4%,23%[38.3 µM],16,3%,-13%,28µM*
C/C(=N/NC(=O)CN1CCN(Cc2ccccc2Cl)CC1)c1cccnc1,/,/,/,9%[10 µM],-9%[9.22 µM],/
COC(=O)c1cc(NC(=O)CSC2=NCCS2)cc(C(=O)OC)c1,13µM*,10%,/,-29%,28%,/
CCC(=O)NC(=S)NNC(=O)c1ccc([N+](=O)[O-])cc1,20µM*,-9%[38.3 µM],-9,9%,-5%,-27%
OC(CN1CCN(c2ccccc2)CC1)c1ccc2c(c1)CCN2 (stereo not drawn),7.1µM*,9%,-3,-16%,20%,-6%
Cc1cccc(NC(=O)Cn2c(O)c(N=NC(=O)c3ccncc3)c3ccccc32)c1,13µM*,6%,/,/,?,/
CC(C)C(=O)NC(=S)Nc1ccccn1,?,/,4,-4%,-12%,/
CCOC(=O)c1cccc(NC(=O)CSc2nnc(-c3ccoc3C)n2CCOC)c1,20µM*,4%[38.3 µM],15,-22%[10 µM],10%,-14%
NC(C(=O)O)(c1ccc(P(=O)(O)O)cc1)C1CC1 (stereo not drawn),7%,-7%,/,-37%,/,/
CN(C)c1ccc(C2=NOC(CN3C(=O)c4ccccc4S3(=O)=O)C2)cc1 (stereo not drawn),16µM*,0%[38.3 µM],5,-32%,-1%[9.22 µM],?
CC1(C)Cc2c(c(N3CCCCC3)[nH]c(=S)c2C#N)CS1,-3%,-2%[38.3 µM],5,3%,23%[9.22 µM],-10%
COC(c1ccccc1Br)C(C)/C=C/CCO (stereo not drawn),3.2µM*,/,/,?,/,/
CC[C@H](C(=O)c1cccs1)C(O)(C(F)(F)F)C(F)(F)F,-9%[13.5 µM],7%,/,2%[10 µM],/,-6%
COC(=O)c1ccc(NC(=O)CSc2nc3cc4ccccc4cc3[nH]2)cc1,/,/,0,/,/,/
SMILES,ALDH1A1 block,IMPase Li inh,IMPase cell inh,HTT cytoprotect,HttQ103 aggreg,HPGD inh
CCOC(=O)CS(=O)(=O)c1nc(-c2ccccc2)cc(C(F)(F)F)n1,-1%,11%[38.3 µM],12,?,-24%[9.22 µM],14µM*
CN(C(=S)Nc1ccc(SC(F)F)cc1)c1ccc(O)cc1,6.3µM*,0%,18,25%[1.9 µM],?,-13%
O=C(O)Cc1cccnc1,-4%[13.5 µM],-6%,/,-14%[10 µM],/,-7%
C/C=C(\C)C(=O)O[C@H]1C[C@@]2(C)CCC(C(C)C)C2(O)CC[C@@]1(C)O (stereo partly drawn),-5%,11%,/,-12%,/,-2%
NS(=O)(=O)c1ccc(NC(=S)NCc2ccc3c(c2)OCO3)cc1,22µM*,-7%,/,3%[10 µM],?,/
CC1=CC(=O)C2C(C)(C)CCC[C@@]2(C)[C@@]1(O)CCc1ccoc1 (stereo partly drawn),?,6%,/,/,/,-9%
Cc1ccc(OCC(=O)N/N=C\c2cn(Cc3ccccc3)c3ccccc23)cc1C,13µM*,-3%,/,19%[10 µM],-23%,?
COc1ccc(NC(=O)Cc2ccccc2)cn1,-2%,-10%,/,-19%,-6%,/
COc1cc(OC)c2c(c1)OC(c1ccccc1)CC2=O (stereo not drawn),?,7%,5,-39%[1.9 µM],/,?
Cc1cc(OC(=O)c2c(C)cc(O)cc2O)cc(O)c1C(=O)O,-13%,17%,/,-43%,/,16µM*
Cn1c(Oc2ccc(F)cc2)nc2c1c(=O)n(Cc1ccccc1Cl)c(=O)n2C,/,/,19,/,/,/
CC(=O)Nc1ccc(S(=O)(=O)Oc2ccc(/C=C3\SC(N)=NC3=O)cc2)cc1,-7%,-1%,/,5%,-4%,/
COc1ccc(S(=O)(=O)N(CCc2ccccc2)CC(=O)NCc2ccccc2)cc1OC,/,/,-8,/,/,/
Cc1ccc(CSCC(=O)NCc2ccc3c(c2)OCO3)cc1,/,/,/,9%[10 µM],-3%[9.22 µM],/
COC(=O)c1ccc(Cn2nc(C)c(Cl)c2C)o1,28µM*,12%[38.3 µM],9,4%,-30%,-16%
Cn1c(-c2cnn(-c3ccccc3)c2-n2cccc2)n[nH]c1=S,22µM*,-4%,/,-19%,-3%,/
O=C(CSc1nc(-c2ccc(Cl)cc2)[nH]c(=O)n1)Nc1cccc(Cl)c1,/,/,/,-19%[10 µM],-10%[9.22 µM],/
CCCn1c(NC(=O)c2ccccc2)nc2ccccc21,5%,9%[38.3 µM],-1,15%,-18%,-23%
